± gives the standard deviation.
T1: HaloTag-ATRX ADD domain (163-292)
T1 chain: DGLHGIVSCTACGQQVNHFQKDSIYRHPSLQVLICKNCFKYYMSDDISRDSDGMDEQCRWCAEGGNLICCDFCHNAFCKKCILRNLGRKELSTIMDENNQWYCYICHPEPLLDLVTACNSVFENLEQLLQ


Target: T1, HaloTag-ATRX ADD domain (163-292)
Experiment: peptide microarray binding signal (635 nm), min-max normalized on array (fraction of array maximum); higher = stronger binding
Conditions: peptide region: Unmod H1 variant; binder concentration: 50 nM
Outline: (§1)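 Arrays carried histone 13-mer peptide–cellulose conjugates printed in triplicate on nitrocellulose alongside a Cy3 tracer. After overnight blocking at 4°C, they were incubated for 1 h at 4°C with biotin-labelled HaloTag reader fusions (10 nM to 1 μM) plus streptavidin-Alexa Fluor 647, or with rabbit histone antibodies (1:10,000 to 1:2,000) plus anti-rabbit Alexa 647. Scanning on an Axon GenePix 4000B used 635 nm for signal and 532 nm for misprints. The binding signal reported is each triplicate's mean spot intensity after per-library min-max scaling.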

Binder	peptide microarray binding signal
KSPAKAKAVKPKA [Unmod H1 variant K S P A K A K A V K P K A]	0.0194 ± 0.0034
LKKALAAAGYDVE [Unmod H1 variant L K K A L A A A G Y D V E]	0.0162 ± 0.00021
IVQAASSSKERGG [Unmod H1 variant I V Q A A S S S K E R G G]	0.0196 ± 0.0029
TKPGASKVATKTK [Unmod H1 variant T K P G A S K V A T K T K]	0.0164 ± 0.00041
YDVEKNNSRIKLG [Unmod H1 variant Y D V E K N N S R I K L G]	0.0163 ± 0.00037
PAGPSVSELIVQA [Unmod H1 variant P A G P S V S E L I V Q A]	0.0127 ± 0.00021
AGKKAKKPAKAAA [Unmod H1 variant A G K K A K K P A K A A A]	0.0147 ± 0.00057
ERGGVSLAALKKA [Unmod H1 variant E R G G V S L A A L K K A]	0.0175 ± 0.00043
KAKKPAATRKSSK [Unmod H1 variant K A K K P A A T R K S S K]	0.0344 ± 0.02
SETVPPAPAASAA [Unmod H1 variant S E T V P P A P A A S A A]	0.0132 ± 0.00014

Same assay, conditions: peptide region: Unmod H1 variant; binder concentration: 500 nM

Binder	peptide microarray binding signal
KSPAKAKAVKPKA [Unmod H1 variant K S P A K A K A V K P K A]	0.00619 ± 0.00021
LKKALAAAGYDVE [Unmod H1 variant L K K A L A A A G Y D V E]	0.0149 ± 0.00063
IVQAASSSKERGG [Unmod H1 variant I V Q A A S S S K E R G G]	0.0152 ± 0.00061
TKPGASKVATKTK [Unmod H1 variant T K P G A S K V A T K T K]	0.0137 ± 0.0012
YDVEKNNSRIKLG [Unmod H1 variant Y D V E K N N S R I K L G]	0.0175 ± 0.00085
PAGPSVSELIVQA [Unmod H1 variant P A G P S V S E L I V Q A]	0.00367 ± 0.00014
AGKKAKKPAKAAA [Unmod H1 variant A G K K A K K P A K A A A]	0.0114 ± 0.0028
ERGGVSLAALKKA [Unmod H1 variant E R G G V S L A A L K K A]	0.0165 ± 0.00037
KAKKPAATRKSSK [Unmod H1 variant K A K K P A A T R K S S K]	0.0133 ± 0.00041
SETVPPAPAASAA [Unmod H1 variant S E T V P P A P A A S A A]	0.00691 ± 0.00014

The binders below were run against HaloTag-ING2 PHD (mouse Ing2 200-280) in the same assay as above. Conditions: peptide region: Unmod H1 variant; binder concentration: 10 nM.
Outline: as §1

Binder	peptide microarray binding signal
KSPAKAKAVKPKA [Unmod H1 variant K S P A K A K A V K P K A]	0.00167 ± 3.4e-05
LKKALAAAGYDVE [Unmod H1 variant L K K A L A A A G Y D V E]	0.00322 ± 3.5e-05
IVQAASSSKERGG [Unmod H1 variant I V Q A A S S S K E R G G]	0.0112 ± 0.00078
TKPGASKVATKTK [Unmod H1 variant T K P G A S K V A T K T K]	0.00215 ± 5e-05
YDVEKNNSRIKLG [Unmod H1 variant Y D V E K N N S R I K L G]	0.00841 ± 0.00067
PAGPSVSELIVQA [Unmod H1 variant P A G P S V S E L I V Q A]	0.00203 ± 3.6e-05
AGKKAKKPAKAAA [Unmod H1 variant A G K K A K K P A K A A A]	0.00507 ± 0.00099
ERGGVSLAALKKA [Unmod H1 variant E R G G V S L A A L K K A]	0.0122 ± 0.00043
KAKKPAATRKSSK [Unmod H1 variant K A K K P A A T R K S S K]	0.00227 ± 5.2e-05
SETVPPAPAASAA [Unmod H1 variant S E T V P P A P A A S A A]	0.00448 ± 6.1e-05

Same assay, conditions: peptide region: Unmod H1 variant; binder concentration: 100 nM

Binder	peptide microarray binding signal
KSPAKAKAVKPKA [Unmod H1 variant K S P A K A K A V K P K A]	0.0159 ± 0.014
LKKALAAAGYDVE [Unmod H1 variant L K K A L A A A G Y D V E]	0.004606 ± 3.8e-05
IVQAASSSKERGG [Unmod H1 variant I V Q A A S S S K E R G G]	0.0197 ± 0.0013
TKPGASKVATKTK [Unmod H1 variant T K P G A S K V A T K T K]	0.00694 ± 0.00026
YDVEKNNSRIKLG [Unmod H1 variant Y D V E K N N S R I K L G]	0.0132 ± 0.00014
PAGPSVSELIVQA [Unmod H1 variant P A G P S V S E L I V Q A]	0.00177 ± 3.1e-05
AGKKAKKPAKAAA [Unmod H1 variant A G K K A K K P A K A A A]	0.00539 ± 0.00095
ERGGVSLAALKKA [Unmod H1 variant E R G G V S L A A L K K A]	0.0252 ± 0.0017
KAKKPAATRKSSK [Unmod H1 variant K A K K P A A T R K S S K]	0.0068 ± 0.00046
SETVPPAPAASAA [Unmod H1 variant S E T V P P A P A A S A A]	0.00446 ± 0.00013

These binders were tested against anti-H3K4me3 antibody ab8580 in the same assay as above. Conditions: peptide region: Unmod H1 variant; binder concentration: 1:2,000 dilution.
Outline: as §1

Binder	peptide microarray binding signal
KSPAKAKAVKPKA [Unmod H1 variant K S P A K A K A V K P K A]	0.000283
LKKALAAAGYDVE [Unmod H1 variant L K K A L A A A G Y D V E]	0.000982 ± 5.9e-05
IVQAASSSKERGG [Unmod H1 variant I V Q A A S S S K E R G G]	0.00279 ± 6.5e-05
TKPGASKVATKTK [Unmod H1 variant T K P G A S K V A T K T K]	0.00117 ± 0.00015
YDVEKNNSRIKLG [Unmod H1 variant Y D V E K N N S R I K L G]	0.000944 ± 1.6e-05
PAGPSVSELIVQA [Unmod H1 variant P A G P S V S E L I V Q A]	0.00111 ± 0.00011
AGKKAKKPAKAAA [Unmod H1 variant A G K K A K K P A K A A A]	0.000585 ± 4.5e-05
ERGGVSLAALKKA [Unmod H1 variant E R G G V S L A A L K K A]	0.00283 ± 4.9e-05
KAKKPAATRKSSK [Unmod H1 variant K A K K P A A T R K S S K]	0.000755 ± 1.4e-05
SETVPPAPAASAA [Unmod H1 variant S E T V P P A P A A S A A]	0.00151 ± 2.3e-05

Same assay, conditions: peptide region: Unmod H1 variant; binder concentration: 1:10,000 dilution

Binder	peptide microarray binding signal
KSPAKAKAVKPKA [Unmod H1 variant K S P A K A K A V K P K A]	0.000571 ± 1.1e-05
LKKALAAAGYDVE [Unmod H1 variant L K K A L A A A G Y D V E]	0.001655 ± 1.6e-05
IVQAASSSKERGG [Unmod H1 variant I V Q A A S S S K E R G G]	0.00708 ± 0.00071
TKPGASKVATKTK [Unmod H1 variant T K P G A S K V A T K T K]	0.00097 ± 9.9e-06
YDVEKNNSRIKLG [Unmod H1 variant Y D V E K N N S R I K L G]	0.00114 ± 3e-05
PAGPSVSELIVQA [Unmod H1 variant P A G P S V S E L I V Q A]	0.00097 ± 2.6e-05
AGKKAKKPAKAAA [Unmod H1 variant A G K K A K K P A K A A A]	0.000856 ± 8.9e-06
ERGGVSLAALKKA [Unmod H1 variant E R G G V S L A A L K K A]	0.00496 ± 0.00014
KAKKPAATRKSSK [Unmod H1 variant K A K K P A A T R K S S K]	0.00103 ± 2.1e-05
SETVPPAPAASAA [Unmod H1 variant S E T V P P A P A A S A A]	0.00223 ± 4e-05

The binders below were run against anti-H3K9me3 antibody ab8898 in the same assay as above. Conditions: peptide region: Unmod H1 variant; binder concentration: 1:2,000 dilution.
Outline: as §1

Binder	peptide microarray binding signal
KSPAKAKAVKPKA [Unmod H1 variant K S P A K A K A V K P K A]	0.000196 ± 2.1e-06
LKKALAAAGYDVE [Unmod H1 variant L K K A L A A A G Y D V E]	0.000861 ± 5.4e-05
IVQAASSSKERGG [Unmod H1 variant I V Q A A S S S K E R G G]	0.00216 ± 0.00024
TKPGASKVATKTK [Unmod H1 variant T K P G A S K V A T K T K]	0.000302 ± 6.2e-06
YDVEKNNSRIKLG [Unmod H1 variant Y D V E K N N S R I K L G]	0.000453 ± 1.5e-05
PAGPSVSELIVQA [Unmod H1 variant P A G P S V S E L I V Q A]	0.000438 ± 1.7e-05
AGKKAKKPAKAAA [Unmod H1 variant A G K K A K K P A K A A A]	0.000181
ERGGVSLAALKKA [Unmod H1 variant E R G G V S L A A L K K A]	0.00225 ± 8.6e-05
KAKKPAATRKSSK [Unmod H1 variant K A K K P A A T R K S S K]	0.000211 ± 2.2e-06
SETVPPAPAASAA [Unmod H1 variant S E T V P P A P A A S A A]	0.000891 ± 7.7e-05

Same assay, conditions: peptide region: Unmod H1 variant; binder concentration: 1:10,000 dilution

Binder	peptide microarray binding signal
KSPAKAKAVKPKA [Unmod H1 variant K S P A K A K A V K P K A]	0.000577 ± 6.2e-06
LKKALAAAGYDVE [Unmod H1 variant L K K A L A A A G Y D V E]	0.001211 ± 1.2e-05
IVQAASSSKERGG [Unmod H1 variant I V Q A A S S S K E R G G]	0.00306 ± 0.00012
TKPGASKVATKTK [Unmod H1 variant T K P G A S K V A T K T K]	0.000692 ± 7.3e-06
YDVEKNNSRIKLG [Unmod H1 variant Y D V E K N N S R I K L G]	0.00075 ± 1.6e-05
PAGPSVSELIVQA [Unmod H1 variant P A G P S V S E L I V Q A]	0.00075 ± 7.9e-06
AGKKAKKPAKAAA [Unmod H1 variant A G K K A K K P A K A A A]	0.000692 ± 7.3e-06
ERGGVSLAALKKA [Unmod H1 variant E R G G V S L A A L K K A]	0.00283 ± 4.9e-05
KAKKPAATRKSSK [Unmod H1 variant K A K K P A A T R K S S K]	0.00075 ± 7.9e-06
SETVPPAPAASAA [Unmod H1 variant S E T V P P A P A A S A A]	0.00115 ± 2e-05
